Source: the supplement of paper PMC3334620
Over roughly 33,000 sequences, “E-score (-0.5 to 0.5)” has its median near -0.021; the highest 2% begin near 0.32. The entries come from a sample that favours the highest values as a whole.

target: T1, Zap1 (UniProt P47043); assay: PBM E-score (8-mer binding enrichment) (E-score (-0.5 to 0.5)); higher = stronger / more preferred TF binding; conditions: protein concentration: 200 nM; construct: GST-full length
T1 sequence: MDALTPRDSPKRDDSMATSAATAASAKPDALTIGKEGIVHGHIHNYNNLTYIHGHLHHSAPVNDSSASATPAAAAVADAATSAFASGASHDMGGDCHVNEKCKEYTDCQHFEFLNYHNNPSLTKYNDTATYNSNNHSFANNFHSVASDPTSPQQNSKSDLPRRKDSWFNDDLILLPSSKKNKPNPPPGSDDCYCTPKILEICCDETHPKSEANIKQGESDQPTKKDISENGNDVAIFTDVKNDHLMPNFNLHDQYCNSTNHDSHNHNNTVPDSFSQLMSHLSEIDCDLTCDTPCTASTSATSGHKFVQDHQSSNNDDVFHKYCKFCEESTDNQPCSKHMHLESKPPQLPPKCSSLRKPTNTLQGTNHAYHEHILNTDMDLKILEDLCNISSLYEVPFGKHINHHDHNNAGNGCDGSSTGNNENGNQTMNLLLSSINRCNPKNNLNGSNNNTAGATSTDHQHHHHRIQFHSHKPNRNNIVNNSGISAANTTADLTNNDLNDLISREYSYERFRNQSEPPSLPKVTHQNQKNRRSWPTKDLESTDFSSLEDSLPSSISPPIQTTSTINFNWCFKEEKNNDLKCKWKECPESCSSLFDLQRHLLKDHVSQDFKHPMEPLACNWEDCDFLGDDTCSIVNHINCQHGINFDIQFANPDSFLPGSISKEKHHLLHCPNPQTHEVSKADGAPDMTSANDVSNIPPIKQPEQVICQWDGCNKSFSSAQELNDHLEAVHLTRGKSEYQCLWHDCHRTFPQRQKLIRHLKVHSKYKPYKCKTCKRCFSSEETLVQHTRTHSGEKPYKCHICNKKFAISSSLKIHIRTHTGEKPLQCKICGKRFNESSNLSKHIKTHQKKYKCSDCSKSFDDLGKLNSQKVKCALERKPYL
In short: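 E-scores (a modified Wilcoxon-Mann-Whitney statistic) were assigned by the Universal PBM Analysis Suite to every ungapped eight-base word pooled with its reverse complement. The input came from universal all-10-mer Agilent arrays made double-stranded by primer extension and probed with GST-tagged yeast transcription factors at about 100-200 nM. Fluorescent anti-GST detected bound protein, and masliner normalised the scans.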

Sequence	PBM E-score
ACAGTAGG	-0.209
ACCCAAGA	0.152
GATGGTTA	0.392
GGGTTGTA	0.35
AGGTTGCG	0.333
ACGTGTAT	-0.152
CCAAGCCA	-0.122
AAGCATAA	0.0593
TTTGAAAA	0.273
GCGCCTAA	0.0328
CAGTATAA	0.197
ATGTAACG	0.0833
CGCAACCG	0.281
GATAACTA	0.231
AACCCCAT	0.359
AGGGTATG	0.395
ATGGCCAC	0.185
AAACCACA	0.184
AACGGTCA	0.324
CCACCTGA	0.0282
ATCTGAGG	0.094
GAAACCAC	0.116
GCCCACCA	-0.217
CAAGGTAC	0.357
CGGTTACG	0.401
ATACCCGA	0.224

Sequence	PBM E-score
CTAACCTA	0.327
CATAGATC	-0.0935
AACGAGAG	-0.138
TAACCCTA	0.462
AGGGTAAC	0.405
GGAACCAC	0.0961
CCGGGCGC	-0.315
AGAGGTTG	0.218
GAGCGCCA	-0.291
AGGTCAGG	0.141
ACCCTGGG	0.376
GGTTAGTA	0.325
CAACCCGG	0.213
AACCCAAA	0.35
GTGAGCGA	0.1
CAGGTTGC	0.0972
GTCCTCTA	-0.0992
AGCTACAT	-0.263
ACGGCTCC	-0.198
GCAGCTGC	-0.246
ACCCCTCG	0.347
ATACCCTG	0.306
GCGGGCGA	-0.105
TTAGAGAA	-0.0471
CCGCCCGG	0.0274
ATGCAGTG	-0.0561

Sequence	PBM E-score
CTATGATA	0.00378
GGATACAA	0.0969
CTAGACTC	-0.231
CTAACCAA	0.262
GAAACTCC	-0.206
CCTGGCCC	-0.0746
GACCCTCA	0.189
GGACCTCC	-0.134
CACCTCGG	0.0517
ACCAAGGG	0.178
GGTACCAA	0.337
ATAGGTAA	0.323
AGGTTGGG	0.232
CTAGGGTC	0.309
AACCTACG	0.123
CCTTAAAC	0.143
CCCTTGAC	0.193
CGACCTAC	-0.114
GCCGCACC	0.0244
TGGGTTAA	0.359
GGACCCTA	0.159
CCATTGAA	0.174
CACCTCTA	0.22
AAAGGGTT	0.396
AATATCCT	0.00302
AGGTATCA	0.116

Sequence	PBM E-score
CAGTTACC	0.208
CGTGAGGA	-0.201
GAGGTCAA	0.21
ATGCCACC	-0.11
ACCAGGGG	-0.0398
CACCAAGA	0.0172
GCGTAAGC	-0.239
TACCGCGA	0.328
CACAACCG	0.289
ATCCCTAG	0.0856
AACCCTAT	0.441
GAACCGGA	0.0894
CCGGGTAA	0.246
CGTACCTA	-0.117
TATCTAGA	0.151
CCCCTAAC	0.232
CGTAGACC	-0.109
CGAGGTGA	0.239
ACTAGAGG	-0.0174
AACCTAGT	0.161
ACCCGTAA	0.333
AGCGTCTA	-0.214
ATGGATTG	-0.0434
CTACCTAG	0.104
GCCTTTGA	0.0766
GATAGCTA	-0.298

Sequence	PBM E-score
AGGGTCAT	0.449
CACCCCTC	0.239
GCCGCAAC	0.218
TCTTGGAA	0.089
AACCTTGG	0.274
CCCCGTAA	0.16
CTTACTTC	0.00964
AGTAGCGG	-0.125
GTTATAAA	0.279
GCGCATGA	-0.185
AAGGGGTC	0.264
CACCGCGA	0.0268
ACACTTGG	0.0219
CCGTTTGC	0.0589
ATACAATG	0.0742
CGGTTGCA	-0.0132
GGTGGTCA	0.341
GGGTTGGA	0.16
GACTACCC	0.301
AGAAACTA	-0.0549
ACCCTAAC	0.414
AGGTAACT	0.237
ATACCGCA	0.0517
AAACCCTG	0.337
GCGGTACA	0.13
GTCCCCCA	-0.185

Sequence	PBM E-score
TACCTAGA	0.163
TGGATTAA	0.0758
CTTAACGA	-0.00709
CTTGCGAA	0.139
CAGGTTCG	-0.158
GCGGTTGA	0.149
GCAGGCAA	-0.144
CTAACCAC	0.325
CCTTGTTA	0.12
ACCCCTGG	0.289
GATAACGC	-0.11
CCCCTCGC	0.0553
AACATGCG	-0.0232
ATGAGCAT	0.049
ACAATGCA	0.0982
CGTCTCTA	-0.19
CAGGGTGC	0.0059
CGGTACCG	0.38
AAGCACTC	-0.146
CGTAACTA	0.0577
ACAACCAT	0.322
TGACCTCA	0.333
AAGGGTCA	0.439
AGGTGACC	0.393
CACGCTAG	-0.21
TCTCGCCA	-0.206

Sequence	PBM E-score
TCGTTAAA	-0.0347
AGAACCCG	0.223
ATGACCCG	0.269
AAGGGTGC	0.134
CTGAAGCC	-0.31
TCCCTAGA	-0.0192
GAGACCAC	0.15
TCCCTACA	-0.0805
AACCATAA	0.41
CCTTATAC	0.0827
AGTGCCCG	-0.203
GAGGGCAA	-0.0412
CTGGTTAA	0.225
GCCCTTGA	0.00462
ACAACCGT	0.0867
ATGGTAAC	0.392
GAGTAAGC	-0.221
ATCCTTCC	-0.306
ACCCCGAT	0.197
CAGGGTCA	0.417
GCCCTAGC	-0.148
CCACCCAA	-0.0177
GCTGCTTA	0.0693
CGCCCTAG	-0.00248
GACCCTAA	0.433
ACGTAACC	0.411

Sequence	PBM E-score
ACTTCAAA	-0.13
GAGAGCTA	-0.305
ACATCTGG	0.0376
TGTGTTAA	0.0894
AGGGTTCC	0.354
CGGGGTTA	0.474
CAGTAGGA	-0.247
AACAACCA	0.319
ATTACCAA	0.18
GCGTGACA	-0.136
ATGGTTTA	0.191
CGAGCGTA	-0.102
ATCTATCG	-0.167
CCATACCC	0.29
CCAACTGC	-0.165
GTTAACTA	0.263
ACCTCGTA	0.189
TGATTGAA	0.154
AAGGTTGT	0.384
GAGTCACC	0.0467
CGCGGTTA	0.452
GTTGGGAA	0.0568
AGAGGTCA	0.41
TAGCAAAA	0.0555
ATAGGTAG	0.172
ATTAATAC	0.344

Sequence	PBM E-score
GAGTTTAA	0.121
AACAACCT	0.273
CTAACCGA	-0.035
AGGGTGAA	0.0968
GGTGGTTA	0.433
CCGGTAAC	0.316
ACCACTAC	0.182
GAGTTACC	0.3
GACAGTAA	0.0265
GGAGTTTA	-0.0721
ACAGGTTG	0.147
AGGTTGTA	0.338
CACTACCC	0.367
CAAAACTC	0.0001
ACTTGCAC	-0.141
AGCCCTAC	-0.12
ACGGTACG	0.0714
GGGTACCA	0.4
ACATACCG	-0.00488
CTGATAAA	0.121
ATTTAACG	0.023
AGTCATTA	-0.17
